# Screening data from PubChem.
# HCV inh: inhibitors of hepatitis C virus infection | AID 651820 | Huh7.5.1 HCVcc-Cre infection, luciferase reporter, 44 h | hit rate 3.4% among 340,000 | Potency, µM (top dose mostly 41.8 µM), inactives show at the highest dose activity change, negative = inhibition, usual class: inhibitors; also: potency is read from the fitted curve at half-maximal effect
#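 Compounds are dispensed onto cells plated 4 h earlier at 1,000 per well, with HCVcc-Cre virus (about 0.5 moi) added next. Following 44 h of culture, luminescent signal is measured for 15 sec after 15 min with substrate at room temperature.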
# FMDV inh: foot and mouth disease virus antiviral activity. FMDV antiviral cell-based qHTS. Potency, µM (highest dose often 57.9 µM), inactives show at the highest dose activity change, negative = inhibition, actives largely listed as inhibitors. hit rate 1.2% among 410,000; calls by dose curve; tested in HEK293T cells; also: read-out not given here; potency is read from the fitted curve at half-maximal effect; nearly all actives have a fitted effect of over 45% in size
# VACV mCherry inh: vaccinia inhibition (mCherry reporter) | Vaccinia virus mCherry reporter infection, fluorescence | hit rate 0.63% among 310,000 | Potency, µM (highest dose often 36.5 µM), for inactives: top-dose activity change, negative = inhibition, usual class: inhibitors; calls by dose curve; tested in A549 cells; also: potency is read from the fitted curve at half-maximal effect; nearly all actives have a fitted effect of over 35% in size
# Vaccinia Venus: vaccinia inhibition (Venus reporter) | Vaccinia virus Venus reporter expression, fluorescence | Potency, µM (doses to about 36.5 µM), without a hit: top-dose activity change, negative = inhibition, actives largely listed as inhibitors | hit rate 0.46% among 330,000 | AID 720580; calls by dose curve; tested in A549 cells; also: potency is read from the fitted curve at half-maximal effect; nearly all actives have a fitted effect of over 30% in size
# Sm TGR inh: blocks Schistosoma mansoni thioredoxin glutathione reductase; Q962Y6; hit rate 3% among 360,000; Potency, µM (doses to about 114 µM), for the others: at the top dose activity change, negative = inhibition, most hits filed as inhibitors; purified TGR, DTNB reduction, TNB absorbance 405 nm; also: potency is read from the fitted curve at half-maximal effect; nearly all actives have a fitted effect of over 60% in size
#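 TGR 20 nM + NADPH 100 uM (dispensed conc.), cpd preinc 15 min RT; start with NADPH (500 uM addition) then DTNB (15 mM addition). Kinetic TNB absorbance, 405 nm filter. Four-parameter Hill fit across titration.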
# HCMV inh: human cytomegalovirus inhibition. HFF cells, HCMV-luciferase reporter, 72 h; stronger effect = lower value. activity change, negative = inhibition, % at 57.5 µM. hit rate 4.5% among 410,000; in the data active = activity change below about -60%; inconclusive = no clear call, values can overlap the other calls; inactive = above about -39%
#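 Luciferase read-out from HCMV-luciferase-infected HFFs (MOI 1 PFU/cell) 72 h post infection at 37C; compounds added after 16 h cell attachment; activity normalized between buffer-only basal and Salinomycin (10uM) inhibitor controls.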
# Starred values were filed as active, the others as inactive; i = inactive; ? = inconclusive; . = not tested or not shown; ! = not active in a repeat; [ ] = another dose, or the depositor's remark. This is a sample that favours compounds with a hit; in the whole collection about 9.3% have one here. Unless noted, calls follow the shape of the dose curve; as a rule, active = well fitted curve in the direction sought with a large enough effect; inconclusive = small, poorly fitted or top-dose-only effect, or another doubt; inactive = no such curve, though single readings can be large; an effect the other way counts as inactive or inconclusive. % is scaled to controls: 0 for no effect and ±100 for the full control effect.
SMILES,HCV inh,FMDV inh,VACV mCherry inh,Vaccinia Venus,Sm TGR inh,HCMV inh
Cc1ccc(NC(=S)Nc2ccc3[nH]c(=O)[nH]c3c2)cc1C,1%,-5%,-12%,-4%,-29%,?
Cc1cccc(NS(=O)(=O)c2cccc([N+](=O)[O-])c2)n1,18%,49%,i,-1%,-5%,17
COc1cc(OC)cc(-c2sc3ccc(OC)cc3c2C#CC2(N)CCCCC2)c1,-24%,-29%,?,?,.,-5
O=C(Oc1ccc(Cl)c2cccnc12)N1CCOCC1,-1%,6%,i,-17%,7%,65
COC(CNC(=O)c1ccc2c(c1)ncn2-c1cccc(F)c1)OC,15%,-6%,i,-1%,3%,-73*
O=C1S/C(=C\c2ccccc2)C(=O)N1CC(O)Cn1c2ccccc2c2ccccc21 (stereo not given),-1%,-18%,-25%,-29%,-18%,3
CC(O)CNc1cc(N)c([N+](=O)[O-])cc1[N+](=O)[O-] (stereo not given),7%,-18%,-6%,-21%,-2%,0
CCc1ccccc1NC(=O)CSc1nc2n[nH]c(C)c2c(=N)n1-c1cccc(C)c1,.,-27%,-17%,-18%,9%,6
Cc1ccc(CC(=O)Nc2nc3c(s2)CCCC3)cc1,-25%,25%,8.9µM*,-6%,-16%,-73*
Cc1nn(C)cc1/C=N/O,16%,3%,.,.,8%,1
O=C(N=Nc1ccc(NOC(=O)c2ccccc2Br)cc1)c1ccccc1O,.,.,.,.,?,127
O=C(Nc1ccc(S(=O)(=O)Nc2cnc3ccccc3n2)cc1)c1cc(F)c(F)cc1Cl,19%,0%,-22%,-14%,-18%,-10
CC(C)c1ccc(-c2nc3ccccc3s2)cc1,1%,0%,i,-10%,13%,-95*
CCOc1ccc(S(=O)(=O)Nc2cccc(C(=O)N3CCN(c4ccccn4)CC3)c2)cc1,.,-27%,?,-22%,.,-62*
O=C1c2oc3ccc(Cl)cc3c(=O)c2C(c2ccccn2)N1CCCN1CCOCC1 (stereo not given),?,-23%,i,-5%,13µM*,13
CC(=O)NCCCCCCNC(C)=O,7%[8.37 µM],-21%,i,-13%,9%,21
CCn1nc(NS(=O)(=O)c2ccc(NC(C)=O)cc2)c2cc3ccc(C)cc3nc21,-19%,34%,.,.,-15%,78
O=C(c1ccco1)N1CCN(C2CN(Cc3cn(Cc4ccccc4C(F)(F)F)nn3)S(=O)(=O)C2)CC1 (stereo not given),.,-9%,i,-10%,.,-8
COc1ccc(-n2c(Cc3cccn3C)nnc2SCC(=O)Nc2ccc(C)cc2)cc1,0%,6%,-10%,-2%,-20%,-6
O=C(NC(=S)Nc1ccc(S(=O)(=O)NC2CCCCC2)cc1)c1cccs1,?,5%,?,-25%,50µM*,-37
COc1ccccc1C(=O)NCCn1ccc2ccccc21,?,-5%,.,-22%,2%,6
CCN(CCCNC(=O)COc1cc(=O)n(CC)c2ccccc12)c1ccccc1,?,?,.,.,2%,109
CC(=O)Nc1cccc(-c2csc(N)n2)c1,7%,15%,-6%,-18%,2%,-11
O=c1c2cc(-c3ccccc3)sc2ncn1-n1cccc1,5%,45%,-17%,-21%,10%,-18
COc1ccc(S(=O)(=O)Nc2cccc(-c3ccc4nncn4n3)c2)cc1,-11%,0%,?,?,-10%,-12
SMILES,HCV inh,FMDV inh,VACV mCherry inh,Vaccinia Venus,Sm TGR inh,HCMV inh
Cc1ccc(C(=O)N2CCCC(Nc3ccc(F)cc3)C2)cc1C (stereo not given),7%,-30%,.,.,79µM*,-12
O=C(Nc1ccc(Cc2nc3ccccc3s2)cc1)c1ccncc1,10µM*,-27%,-24%,-17%,-1%,-86*
O=C(c1ccco1)N1N=C(c2ccc(Br)cc2)CC1c1ccco1 (stereo not given),?,-29%,.,.,-18%,147
Cc1ccc(-c2cc(C(=O)N3CCCC3)c3ccccc3n2)s1,-13%,23%,-14%,-8%,7%,71
Cc1cc(Nc2nc3ccccc3nc2Cl)n(-c2ccccc2)n1,?,?,.,.,-5%,-90*
Nc1nc(=O)n(C2CC(O)C(CO)O2)cc1F (stereo not given),-9%,8%,?,?,.,-97*
OC[C@@H]1[C@@H](c2ccc(Cl)cc2)C(c2ccccc2)=NN1c1ccccc1,-27%,-15%,-23%,-26%,.,-28
COc1ccc(-c2csc3ncnc(N4CCN(S(=O)(=O)c5cccs5)CC4)c23)cc1,8.9µM*,-17%,i,-12%,2%,-71*
CC(=O)c1ccc(NC(=O)CSc2nc(-c3ccccc3C)nc3c2c(=O)n(C)c(=O)n3C)cc1,.,?,-8%,-1%,50µM*,10
COC(=O)c1ccc(Cn2cnc3c(sc4nc(N5CCOCC5)c5c(c43)CCCC5)c2=O)o1,11µM*!,-1%,?,-4%,?,0
CCOc1cc(C(Nc2cc(C)ccn2)c2ccc3cccnc3c2O)ccc1OC (stereo not given),.,-18%,i[7.34 µM],-9%[7.34 µM],0.28µM*,-97*
CCOc1ccc(NC(=O)Nc2cccn(Cc3ccccc3)c2=O)cc1,10µM*,?,?,?,.,-84*
CN(Cc1ccccc1)C(=O)c1ccc(NC(=O)Cc2cccc(NC(=O)C3CCCN(C(=O)CCc4ccccc4)C3)c2)cc1 (stereo not given),?,?,-14%,?,1%,-68*
Cc1nc2ccn(Cc3cccs3)c(=O)c2cc1C(=O)NCc1ccc(Br)cc1,.,3%,-24%,-20%,0%,-63*
COc1ccccc1C(CC(=O)c1ccccc1)C(=O)c1ccccc1 (stereo not given),.,-4%,-8%,-11%,.,-17
CC1(C)C[C@H]2C=C(C=O)[C@]3(C=O)C[C@]3(C)[C@H]2C1,3.2µM*,25µM*,?,?,50µM*,9
COC(=O)c1c(NC(=O)c2nc3nc(C)cc(C(F)F)n3n2)sc2c1CCC2,10µM*,16%,?,-2%,-1%,-27
Cc1cccc(Oc2ccc(S(=O)(=O)N3CCCCC3)cc2N)c1,13µM*,?,.,.,-2%,-34
CC(C)(C)NC(=O)c1nn2c(C(F)(F)F)cc(-c3ccccc3)nc2c1Br,-15%,-11%,.,.,-4%,-17
Cc1ccc(OCC(=O)NCC(=O)OCc2cc(=O)n3nc(CC(C)C)sc3n2)cc1,.,-23%,2%,0%,3%,5
Cn1cc([N+](=O)[O-])c(C(=O)Nc2ccc(-c3nc4ccccc4[nH]3)cc2)n1,-3%,43%,?,?,-7%,-73*
